# From PubChem BioAssay
# Unmarked numbers belong to inactive results. The rule behind the calls is not given here.
# Biological target: Pantothenate synthetase (Mycobacterium tuberculosis (strain ATCC 25618 / H37Rv)) (UniProt P9WIL5)
# Assay: Coupled enzyme confirmation of inhibitors against recombinant Mtb PanC (AID 375);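 note: 0% = full reaction with vehicle and 100% = no enzyme background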
# Settings: coupled enzyme assay; at 10 µM, hits give high values
# Sequence of Pantothenate synthetase (Mycobacterium tuberculosis (strain ATCC 25618 / H37Rv)) (P9WIL5 whole entry, looked up): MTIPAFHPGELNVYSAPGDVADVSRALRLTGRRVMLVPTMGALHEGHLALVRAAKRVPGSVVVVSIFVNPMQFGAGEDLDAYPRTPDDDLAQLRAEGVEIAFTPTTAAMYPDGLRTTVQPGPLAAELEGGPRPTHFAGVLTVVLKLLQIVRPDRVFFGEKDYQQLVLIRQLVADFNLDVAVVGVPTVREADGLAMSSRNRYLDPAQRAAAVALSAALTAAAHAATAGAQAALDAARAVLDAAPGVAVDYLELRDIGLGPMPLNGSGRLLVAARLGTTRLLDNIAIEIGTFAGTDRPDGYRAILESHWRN
row,SMILES,inhibition [%]
1,CCCCN(CC)S(=O)(=O)N1CCC(C(=O)NCc2ccc(F)cc2)CC1,6
2,COCCCNC(=O)Cn1cc2c(n1)CCC(C)C2 (stereo not given),3
3,COc1ccc(-c2cc(C(F)F)n3ncc(C(=O)NCC4CCCO4)c3n2)cc1 (stereo not given),4
4,O=C(O)C1CC=CCC1C(=O)Nc1cccc(F)c1 (stereo not given),3
5,CN1CCc2nc(SCCOc3ccccc3)c(C#N)cc2C1,0
6,Cc1cc(NC(=O)CSc2nc3c(c(=O)n2Cc2ccccc2)SC(C)C3)no1 (stereo not given),0
7,CCCn1nc(NC(=O)c2cccs2)c2cc3cc(OC)ccc3nc21,0
8,O=C(c1ccc(S(=O)(=O)N2CCOCC2)cc1)N(c1ccc(F)cc1)C1C=CS(=O)(=O)C1 (stereo not given),0
9,CCC(C)NC(=O)c1cn(CC)c2ccc(S(=O)(=O)N(C)C)cc2c1=O (stereo not given),0
10,CCOC(=O)CSc1nnc(NC(=O)c2cccc(S(=O)(=O)N3CCCCC3)c2)s1,5
11,COC(=O)CCSCc1cn2cc(Cl)ccc2n1,0
12,Cc1ccc(O)c(C(CC(=O)N2CCCC2)c2ccccc2)c1 (stereo not given),0
13,O=C(Nc1ccc(Br)cc1F)c1sccc1-n1cccc1,4
14,COc1ccc(-n2ncc3c(=O)n(CC(=O)OCc4ccccc4)cnc32)cc1,0
15,O=C1CC(=O)N(Cc2cccs2)C(=O)N1,0
16,O=C(CSc1nnc2c3cc(F)ccc3nc(-c3ccccc3)n12)N1CCOCC1,0
17,O=S1(=O)C=C(Oc2ccc(F)cc2)c2ccccc21,4
18,O=C(CN1C(=O)c2ccccc2C1=O)Nc1ccc(S(=O)(=O)NCC2CCCO2)cc1 (stereo not given),0
19,OC(CCN1CCOCC1)(c1ccc(Cl)cc1)C1CCCCC1 (stereo not given),0
20,CCOC(=O)c1oc2ccccc2c1NC(=O)COC,0

row,SMILES,inhibition [%]
1,CCOc1ccc(OCC)c(NS(=O)(=O)c2ccc3c(c2)n(C)c(=O)c(=O)n3C)c1,3
2,O=S(=O)(c1ccc2c(c1)OCCO2)N1CCN(Cc2ccc3c(c2)OCO3)CC1,4
3,CN1CCN(C(=O)C2(NC(=O)Nc3cccc(F)c3)CCCCC2)CC1,0
4,COc1cccc(-n2c(CNc3ccc(F)cc3)nnc2SCC(N)=O)c1,0
5,Cc1cccnc1-n1c(CCN2C(=O)c3ccccc3C2=O)nc2ccccc2c1=O,9
6,O=C(CN1CCN(C(=O)c2ccccc2)CC1)Nc1ncc(Br)cc1Br,0
7,Cc1cc2c(c(=O)o1)C(Cc1ccccc1)C(C#N)=C(N)O2 (stereo not given),1
8,Cc1ccc(-c2nnnn2CS(=O)(=O)c2ccccc2)cc1,0
9,COc1cc(C2=NOC(C(=O)NCc3ccc(F)cc3)C2)cc(OC)c1OC (stereo not given),0
10,CCn1cc(/C=C(/C#N)S(=O)(=O)c2ccccc2)cn1,2
11,O=C(Nc1ccc2c(c1)OCCO2)C1CCN(C(=O)c2ccc(F)cc2)CC1,0
12,COc1ccc(OCCCC(=O)Nc2ccc3c(c2)OCCO3)cc1,4
13,O=C(NCC1CCCO1)C1CCN(S(=O)(=O)c2cccc3cccnc23)CC1 (stereo not given),0
14,CC(=O)OCCNc1cc(N2CCN(C)CC2)c2noc3c2c1C(=O)c1ccccc1-3,0
15,CCOC(=O)CSc1nnc(-c2ccccc2OC)o1,0
16,COc1cccc(C2C(C(N)=O)=C(C)Nc3nc(-c4ccccc4Cl)nn32)c1 (stereo not given),0
17,O=C(c1ccc(Cl)c(F)c1F)N1CCCC1,3
18,CCOc1cc(C2Nc3ccccc3C(=O)N2c2ccccc2OC)ccc1O (stereo not given),0
19,COc1cc(C(=O)Nc2cccc(-c3nncn3C)c2)cc(OC)c1OC,0
20,Nc1c(C2=NCCO2)nnn1Cc1ccccc1,0
